Laboratory results as given in PubChem BioAssay (Tox21).
Inconclusive results are not listed. A structure can be active in one record and inactive in another. Activity calls are given as the source filed them. Unless noted, the call rests on the fitted dose curve; in most records, active means well fitted curve in the direction sought with a large enough effect in the repeat runs; inconclusive means weak or mixed curves; inactive means no such curve, though single readings can be large; an effect the other way counts as inactive or inconclusive.

Tests used:
[1] = biological target: Thyrotropin receptor (Homo sapiens) (UniProt P16473); test: qHTS assay to identify small molecule antagonists of the thyroid stimulating hormone receptor (TSHR) signaling pathway (AID 1259385; calls by dose curve; further: nearly all actives have a fitted effect of over 20% in size); settings: TSHR-HEK293 cAMP HTRF, TSH-stimulated antagonist mode; series mostly up to 92.4 µM
Thyrotropin receptor (Homo sapiens), sequence (P16473 whole entry, looked up): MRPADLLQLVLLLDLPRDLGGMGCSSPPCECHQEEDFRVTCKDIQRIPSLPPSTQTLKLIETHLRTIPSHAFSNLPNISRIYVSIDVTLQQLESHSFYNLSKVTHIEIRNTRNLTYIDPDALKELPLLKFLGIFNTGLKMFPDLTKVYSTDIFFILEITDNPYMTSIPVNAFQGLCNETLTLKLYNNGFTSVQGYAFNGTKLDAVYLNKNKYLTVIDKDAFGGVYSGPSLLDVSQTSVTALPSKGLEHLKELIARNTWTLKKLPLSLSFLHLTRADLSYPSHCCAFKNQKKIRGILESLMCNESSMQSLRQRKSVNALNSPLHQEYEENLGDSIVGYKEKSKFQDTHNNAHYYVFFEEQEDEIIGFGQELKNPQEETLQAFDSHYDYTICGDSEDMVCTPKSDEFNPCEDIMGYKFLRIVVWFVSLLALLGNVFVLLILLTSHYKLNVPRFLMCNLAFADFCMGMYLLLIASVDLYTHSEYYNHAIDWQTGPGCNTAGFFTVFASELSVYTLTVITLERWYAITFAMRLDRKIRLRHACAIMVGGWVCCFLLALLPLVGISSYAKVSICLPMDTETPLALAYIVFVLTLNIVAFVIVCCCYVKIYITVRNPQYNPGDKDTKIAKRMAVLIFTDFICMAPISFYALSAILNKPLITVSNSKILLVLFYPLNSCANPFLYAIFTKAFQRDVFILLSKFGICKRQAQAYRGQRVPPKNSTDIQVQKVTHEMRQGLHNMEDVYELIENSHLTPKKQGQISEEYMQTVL
How it was run: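 TSHR-HEK293 cells (800/well) plated 18 h, then compounds with Ro20-1724 and TSH at 1.5 ng/mL final, 30 min at room temperature. cAMP quantified by HTRF (cAMP-d2/anti-cAMP-cryptate, 1 h); 15 concentrations in triplicate.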

[2] = qHTS assay to identify small molecule agonists of the estrogen receptor alpha (ER-alpha) signaling pathway in the presence of an antagonist - cell viability counter screen (AID 1259386); settings: VM7Luc4E2 viability, CellTiter-Fluor fluorescence, 22 h; series mostly up to 92.4 µM;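 further: cells exposed to compounds for 22 h at 37 °C before the viability read; nearly all actives have a fitted effect of over 30% in size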
How it was run: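 ICI-182,780 at 10.0nM final accompanies the compound titration (15 concentrations, 22hr, 37C) on VM7Luc4E2 cells. The CellTiter-Fluor fluorescence readout runs in the same wells as the luciferase assay.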

[3] = biological target: Progesterone receptor (Homo sapiens) (UniProt P06401); test: qHTS assay to identify small molecule agonists of the progesterone receptor (PR) signaling pathway (AID 1346784; calls by dose curve; further: nearly all actives have a fitted effect of over 30% in size; further: potency means the concentration at half of the fitted maximal effect); settings: PR-UAS-bla HEK293T, beta-lactamase FRET ratio, 16 h; series mostly up to 92.4 µM
Progesterone receptor (Homo sapiens), sequence (P06401 whole entry, looked up): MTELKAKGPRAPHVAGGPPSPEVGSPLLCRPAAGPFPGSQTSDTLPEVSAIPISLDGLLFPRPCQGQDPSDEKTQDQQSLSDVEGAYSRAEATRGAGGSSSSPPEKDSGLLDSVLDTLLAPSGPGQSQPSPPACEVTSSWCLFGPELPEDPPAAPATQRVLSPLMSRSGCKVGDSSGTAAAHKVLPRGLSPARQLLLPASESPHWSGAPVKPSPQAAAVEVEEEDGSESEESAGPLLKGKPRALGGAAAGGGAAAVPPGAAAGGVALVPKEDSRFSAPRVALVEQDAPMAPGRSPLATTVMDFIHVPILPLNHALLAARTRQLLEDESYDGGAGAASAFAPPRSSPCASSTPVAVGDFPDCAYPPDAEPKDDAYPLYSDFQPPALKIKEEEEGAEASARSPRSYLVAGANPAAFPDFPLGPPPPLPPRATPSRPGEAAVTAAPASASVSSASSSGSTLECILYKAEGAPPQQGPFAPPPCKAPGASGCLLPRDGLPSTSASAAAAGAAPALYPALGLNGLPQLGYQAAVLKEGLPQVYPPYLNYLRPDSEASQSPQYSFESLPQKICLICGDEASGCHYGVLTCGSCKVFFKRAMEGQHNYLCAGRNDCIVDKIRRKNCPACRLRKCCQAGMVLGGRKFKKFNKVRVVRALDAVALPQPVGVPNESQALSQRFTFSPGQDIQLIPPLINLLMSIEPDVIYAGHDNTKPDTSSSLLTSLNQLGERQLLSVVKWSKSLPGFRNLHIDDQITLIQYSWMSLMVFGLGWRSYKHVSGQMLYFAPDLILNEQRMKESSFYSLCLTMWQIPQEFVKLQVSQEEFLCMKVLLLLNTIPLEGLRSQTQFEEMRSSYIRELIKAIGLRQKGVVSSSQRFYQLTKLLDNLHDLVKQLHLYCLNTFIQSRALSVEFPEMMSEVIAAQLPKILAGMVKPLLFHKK
How it was run: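 PR-UAS-bla HEK 293T cells carrying a UAS-driven beta-lactamase reporter were seeded in medium with 2% charcoal-stripped FBS, preincubated 6 hr at 37C, then exposed to compounds in DMSO for 16 hr; agonism was read by LiveBLAzer B/G FRET fluorescence.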

[4] = biological target: Progesterone receptor (Homo sapiens) (UniProt P06401); test: qHTS assay to identify small molecule antagonists of the progesterone receptor (PR) signaling pathway (AID 1346795; active means well fitted inhibition curve with a large enough effect in the signal ratio in the repeat runs, not every such curve was filed as active; the % refers to the signal ratio; further: potency means the concentration at half of the fitted maximal effect); settings: PR-UAS-bla HEK293T, beta-lactamase FRET ratio, 16 h; series mostly up to 92.4 µM
How it was run: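 PR-UAS-bla HEK293T cells carrying a UAS-driven beta-lactamase reporter were plated in medium with 2% charcoal-stripped FBS and rested 6 hr at 37C. Compounds were added with 1 nM R5020 (final) for 16 hr, then FRET substrate loaded 2 hr at room temperature.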

[5] = qHTS assay to identify small molecule antagonists of the progesterone receptor (PR) signaling pathway - cell viability counter screen (AID 1346798); settings: PR-UAS-bla HEK293T viability, CellTiter-Glo luminescence, 16 h; series mostly up to 92.4 µM; further: nearly all actives have a fitted effect of over 50% in size; further: potency means the concentration at half of the fitted maximal effect
How it was run: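 PR-UAS-bla HEK293T cells in medium with 2% charcoal-stripped FBS were treated with compounds plus R5020 for 16 hr at 37C. Cell viability was then read by CellTiter-Glo luminescence after 30 min at room temperature in the same wells.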

[6] = qHTS assay to identify small molecule agonists of the progesterone receptor (PR) signaling pathway - cell viability counter screen (AID 1346799; calls by dose curve; further: nearly all actives have a fitted effect of over 45% in size); settings: PR-UAS-bla HEK293T viability, CellTiter-Glo luminescence, 16 h; series mostly up to 92.4 µM
How it was run: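 PR-UAS-bla HEK293T cells, 3,000 per well in medium with 2% charcoal-stripped FBS, were preincubated 6 hr at 37C, then exposed to compounds for 16 hr; viability was read as CellTiter-Glo luminescence after 30 min at room temperature.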

[7] = qHTS assay to identify small molecule agonists of the TGF-beta/Smad signaling pathway - cell viability counter screen (AID 1346829); settings: SBE-bla HEK293T viability, CellTiter-Glo luminescence, 5 h; series mostly up to 76.8 µM; further: top concentration of the series differs between compounds; nearly all actives have a fitted effect of over 45% in size
How it was run: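 Same-well cytotoxicity: CellTiter-Glo added after the 2 hr room-temperature beta-lactamase substrate step, luminescence measured 30 min later; cells had 5 hr of compound at 37 C.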

[8] = qHTS assay to identify small molecule agonists of the TGF-beta/Smad signaling pathway (AID 1346859; active means well fitted activation curve with a large enough effect in the signal ratio in the repeat runs, not every such curve was filed as active; the % refers to the signal ratio); settings: SBE-bla HEK293T, TGF-beta/Smad beta-lactamase reporter, 5 h; series mostly up to 76.8 µM
How it was run: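 HEK 293T cells stably carrying a beta-lactamase reporter driven by the Smad binding element were seeded overnight, exposed to DMSO-dissolved compounds for 5 hr at 37 C, 5% CO2, then loaded with FRET substrate for 2 hr at room temperature.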

[9] = biological target: Thyrotropin-releasing hormone receptor (Homo sapiens) (UniProt P34981); test: qHTS assay to identify small molecule antagonists of the thyrotropin-releasing hormone receptor (TRHR) signaling pathway (AID 1346877; active means well fitted inhibition curve with a large enough effect in the repeat runs, not every such curve was filed as active); settings: TRHR-HEK293, TRH-induced calcium fluorescence, antagonist mode; series mostly up to 51.3 µM
Thyrotropin-releasing hormone receptor (Homo sapiens), sequence (P34981 whole entry, looked up): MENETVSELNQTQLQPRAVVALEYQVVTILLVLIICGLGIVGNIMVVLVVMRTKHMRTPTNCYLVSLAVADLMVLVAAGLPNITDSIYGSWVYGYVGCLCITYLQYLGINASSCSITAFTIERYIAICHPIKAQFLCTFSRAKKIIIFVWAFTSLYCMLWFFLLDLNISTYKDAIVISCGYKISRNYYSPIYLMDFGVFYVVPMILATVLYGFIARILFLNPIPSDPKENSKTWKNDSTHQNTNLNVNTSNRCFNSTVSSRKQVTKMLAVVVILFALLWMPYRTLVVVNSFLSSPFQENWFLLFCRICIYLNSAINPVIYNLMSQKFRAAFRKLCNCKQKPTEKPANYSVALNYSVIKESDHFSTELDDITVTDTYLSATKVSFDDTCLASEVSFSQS
How it was run: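 Screening used HEK293 cells engineered with TRHR, with a brief 5 min room-temperature compound exposure preceding addition of TRH to 1 nM. The read-out was kinetic calcium-dye fluorescence, concentration-response from 15 doses in triplicate.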

[10] = qHTS assay to identify small molecule antagonists of the TGF-beta/Smad signaling pathway - cell viability counter screen (AID 1346824); settings: SBE-bla HEK293T viability, CellTiter-Glo luminescence; series mostly up to 76.8 µM; further: nearly all actives have a fitted effect of over 50% in size
How it was run: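 SBE-bla HEK 293T cells, incubated overnight, then compound plus 0.25 ng/mL TGF-beta1 (stock added) for 5 hr at 37 C. Viability was read in the same wells by CellTiter-Glo luminescence after 30 min at room temperature.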

Measured: Potency

C(COCC1CO1)OCC1CO1 (stereo not drawn)
not listed: [10]
inactive: all other assays above

CCOC(=O)c1ncn2c1CN(C)C(=O)c1c(I)cccc1-2
not listed: [6]
inactive: all other assays above

CCCOC(=O)c1cncn1C(C)c1ccccc1 (stereo not drawn)
not listed: [6]
inactive: all other assays above

CCOC(=O)N(C)N=O
not listed: [7]
inactive: all other assays above

NNCc1ccccc1
not listed: [6]
inactive: all other assays above

OP(O)c1ccccc1
inactive: all assays above

COC(=O)c1ccc(CBr)cc1
not listed: [6]
inactive: all other assays above

CCC(C)C(C)(COC(N)=O)COC(N)=O (stereo not drawn)
inactive: all assays above

CC(C)N(Cc1ccccc1)C(=O)C(C)(C)C
not listed: [6]
inactive: all other assays above

C[C@H](N)C(=O)c1ccccc1
not listed: [6]
inactive: all other assays above

CCOC(=O)C(Cl)Cc1cc(-n2nc(C)n(C(F)F)c2=O)c(F)cc1Cl (stereo not drawn)
not listed: [6]
inactive: all other assays above

CC(O)CCl (stereo not drawn)
not listed: [7] | [9]
inactive: all other assays above

ClCCCCl
not listed: [7]
inactive: all other assays above

O=[N+]([O-])c1cccc(CCl)c1
not listed: [6]
inactive: all other assays above

CCC(=O)OC1(c2ccccc2)CCN(C)CC1
not listed: [7]
inactive: all other assays above

NCC1(CC(=O)O)CCCCC1
not listed: [6]
inactive: all other assays above

CCOP(=O)(CN(CCO)CCO)OCC
not listed: [6] | [9]
inactive: all other assays above

CNC(=O)Oc1ccccc1C(C)C
not listed: [6] | [9]
inactive: all other assays above

C=C1CC[C@@]2(O)[C@H]3Cc4ccc(O)c5c4[C@@]2(CCN3CC2CC2)[C@H]1O5
active: [5] 2.98 µM
not listed: [7]
inactive: all other assays above

[O-][Br+2]([O-])O
not listed: [6]
inactive: all other assays above

CCOC(=O)C(SP(=S)(OC)OC)c1ccccc1 (stereo not drawn)
not listed: [4]
inactive: all other assays above

CCC(C(N)=O)N1CCCC1=O (stereo not drawn)
not listed: [4]
inactive: all other assays above

CCOC1Oc2ccc(OS(C)(=O)=O)cc2C1(C)C (stereo not drawn)
active: [4] 30.4 µM
not listed: [5] | [6]
inactive: all other assays above

CCCOC(=O)Cc1ccc(OCC(=O)N(CC)CC)c(OC)c1
not listed: [4]
inactive: all other assays above

Clc1nc(Cl)nc(Nc2ccccc2Cl)n1
not listed: [4]
inactive: all other assays above

CS(=O)(=O)c1ccc(C(=O)C2C(=O)CCCC2=O)c(Cl)c1COCC(F)(F)F
not listed: [6] | [7]
inactive: all other assays above

CCc1ccc(C2CCNCC2)cc1
not listed: [5] | [6]
inactive: all other assays above

CC1N=C(N)OC1c1ccccc1 (stereo not drawn)
active: [5] 37.7 µM
not listed: [4]
inactive: all other assays above

CC(C)c1ccc(O)cc1
not listed: [4]
inactive: all other assays above

COc1cc(CCN)cc(OC)c1OC
not listed: [4] | [9]
inactive: all other assays above

C=CCC1(C(C)CC)C(=O)NC(=O)NC1=O (stereo not drawn)
not listed: [4] | [9]
inactive: all other assays above

CC(C)[N+](C)(CCC(C(N)=O)(c1ccccc1)c1ccccc1)C(C)C
not listed: [4] | [6]
inactive: all other assays above

NC1(c2ccccc2)CCCCC1
not listed: [4] | [6]
inactive: all other assays above

C=CCc1cc(OC)c2c(c1)OCO2
not listed: [4]
inactive: all other assays above

N#CN=C1SCCN1Cc1ccc(Cl)nc1
not listed: [4] | [6]
inactive: all other assays above

N[C@@H]1C[C@H]1c1ccccc1
not listed: [4]
inactive: all other assays above

c1ccc2c(c1)CCNC2
not listed: [4] | [7]
inactive: all other assays above

Cl/C=C/CCl
not listed: [4] | [9]
inactive: all other assays above

CC[C@@H](CO)NC(=O)[C@@H]1C=C2c3cccc4[nH]cc(c34)C[C@H]2N(C)C1
not listed: [6] | [7]
inactive: all other assays above

CCN(CC)CCOC(=O)C(O)(c1ccccc1)c1ccccc1
not listed: [5]
inactive: all other assays above

CN(CCO)CCO
not listed: [4]
inactive: all other assays above

CCOC(=O)CC(SP(=S)(OC)OC)C(=O)OCC (stereo not drawn)
1.37 µM (active) and inactive: [3]
not listed: [4]
inactive: all other assays above

COC1=CC(=O)O[C@@H](/C=C/c2ccccc2)C1
not listed: [4] | [8] | [9]
inactive: all other assays above

CCOP(=S)(OCC)Oc1ccc(Cl)cc1Cl
not listed: [4]
inactive: all other assays above

CCOC(=O)Nc1cccc(OC(=O)Nc2ccccc2)c1
not listed: [6] | [7]
inactive: all other assays above

COc1ccc(C=O)cc1O
not listed: [6] | [7]
inactive: all other assays above

Clc1ccc(C(Cl)(Cl)Cl)cn1
not listed: [5] | [6]
inactive: all other assays above

O=c1[nH]oc2c1CCNC2
not listed: [4] | [9]
inactive: all other assays above

CC(=NC#N)N(C)Cc1ccc(Cl)nc1
not listed: [4]
inactive: all other assays above

CC(C)(N)Cc1ccccc1Cl
not listed: [5] | [6]
inactive: all other assays above

Nc1c(Cl)c(F)nc(OCC(=O)O)c1Cl
not listed: [4] | [6]
inactive: all other assays above

CC(C)NCC(O)c1ccc([N+](=O)[O-])cc1 (stereo not drawn)
not listed: [5]
inactive: all other assays above

CCC(C)(C#N)N=NC(C)(C#N)CC (stereo not drawn)
not listed: [6] | [7]
inactive: all other assays above

CN(C)C(=O)Oc1cc(OC(=O)N(C)C)cc(C(O)CNC(C)(C)C)c1 (stereo not drawn)
not listed: [6] | [7]
inactive: all other assays above

CCCN1CCC[C@@H]2Cc3[nH]ncc3C[C@H]21
not listed: [4]
inactive: all other assays above
